High-throughput results from PubChem.
An excerpt weighted towards active compounds, which were near 2.4% of everything screened.
PGE2 EP2 inh: blocks the human prostaglandin E2 receptor EP2; C6 glioma cells expressing human EP2, cAMP TR-FRET; cells stimulated with saturating PGE2; inhibition, % at 25 µM; actives 0.52% (n = 260,000); AID 1422;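 active = percent inhibition above 40 after rounding to a whole number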;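 note: rat C6 glioma host cells with rolipram phosphodiesterase inhibitor present; the protocol text gives 20 µM as final concentration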
S1P3 antagonist: blocks the human S1P3 receptor; Q99500; CHO S1P3 NFAT-BLA reporter, FRET fluorescence, antagonist mode; inhibition, % at 4.98 µM; actives 0.27% (n = 170,000);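 active = inhibition above the plate cutoff, the mean inhibition of test wells on that plate plus 3 SD, cut at about 28% in these data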;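 note: cells challenged with S1P at its EC80 of 0.8 µM; blue over green emission ratio from cleaved BLA substrate after 4 h stimulation; 0% = S1P-stimulated wells and 100% = unstimulated DMSO-only wells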
Target sequence (Q99500 whole entry, looked up): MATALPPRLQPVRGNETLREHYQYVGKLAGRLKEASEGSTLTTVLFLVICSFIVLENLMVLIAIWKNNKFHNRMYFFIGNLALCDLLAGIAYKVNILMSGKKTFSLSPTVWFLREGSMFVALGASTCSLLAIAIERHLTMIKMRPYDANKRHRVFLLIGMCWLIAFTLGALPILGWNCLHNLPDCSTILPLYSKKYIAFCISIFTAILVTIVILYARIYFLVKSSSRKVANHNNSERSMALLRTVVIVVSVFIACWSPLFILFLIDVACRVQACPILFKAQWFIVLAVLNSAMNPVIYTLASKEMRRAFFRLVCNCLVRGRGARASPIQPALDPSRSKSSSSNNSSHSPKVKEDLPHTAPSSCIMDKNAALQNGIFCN
S1P4 agonist: human S1P4 receptor agonism. O95977. S1P4-expressing cell line, agonist reporter assay. activation, % at 4.98 µM. actives 0.35% (n = 220,000); in the data active = activation above about 11%;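 note: 0% = DMSO vehicle and 100% = reference agonist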
EP2 mod: modulators of human EP2 prostaglandin E2 receptor | P43116 | EP2-expressing cells, cAMP HTRF FRET, PGE2 co-stimulation | induction, % at 25 µM | actives 0.83% (n = 260,000) | AID 940;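 active = compounds whose cAMP rise, as percent of the full-agonist control response, exceeds 60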;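 note: rat C6 glioma line stably carrying human EP2 under a CMV promoter; the protocol text gives 20 µM as final concentration; 100% = response of wells given 1 µM PGE2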
INS promoter inh: TRM-6 insulin promoter activity inhibition; TRM-6 cells (human fetal islet line), insulin promoter-eGFP reporter, imaging; reporter expression induced with tamoxifen; inhibition, % at 2 µM; actives 0.9% (n = 130,000);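 active = inhibition above the mean plus 3 SD, with well images judged a real hit on visual review, cut at about 60% in these data, passing the limit was not always enough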
S1P4 antag: antagonists of human S1P4 receptor | O95977 | S1P4-expressing cells, antagonist mode, reporter read-out | inhibition, % at 4.98 µM | actives 0.26% (n = 220,000) | AID 1510; in the data active = inhibition above about 29%;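 note: 0% = wells stimulated with agonist and 100% = vehicle wells without agonist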
Starred values were filed as active, the others as inactive; x = no result given; + = active, no number; ! = not active in a repeat.

SMILES	PGE2 EP2 inh	S1P3 antagonist	S1P4 agonist	EP2 mod	INS promoter inh	S1P4 antag
Cc1cc(=O)[nH]c2c1c(C)nn2-c1ccccc1	5	2	-1	20	61*	-18
O=C(O)Cc1cc(Cl)ccc1O	15	x	x	22	x	x
CC1Cc2ccccc2N1C(=O)Cn1nnc2sc3c(c2c1=O)CCCC3 (stereo unspecified)	7	x	x	9	x	x
O=C(O)c1cccc(NC(=S)N/N=C/c2ccccn2)c1	8	-18	1	16	x	-8
CC(=O)c1cn(CC(=O)N2CCC(C)CC2)c2ccccc12	3	x	x	-52	x	x
COc1cc(CN[C@@H]2CCC(=O)N[C@H]2c2cc(F)cc(F)c2)ccc1O	12	x	x	-10	x	x
CCc1cc2cc3c(cc2nc1SCC(=O)c1ccc2c(c1)OCCO2)OCCO3	5	x	x	-29	x	x
Cc1ccc2c(c1)nnn2C1CCN(CC(=O)Nc2cccc(F)c2)CC1	5	x	x	-37	x	x
O=C(c1nc2ccc([N+](=O)[O-])cc2[nH]c1=O)[C@@H](O)c1ccc2c(c1)OCO2	50*	x	x	17	x	x
O=C(CSc1nnc(-c2ccncc2)n1C1CCCCC1)NC1CCCC1	18	x	x	8	x	x
CCN(CC)Cc1c(O)ccc2occ(C(=O)c3ccc(OC)cc3)c12	10	x	1	-3	-105	-11
COc1ccc(CC(=O)OCc2cc3ccccc3[nH]c2=O)cc1	-6	-44	1	-31	x	8
Cc1ccc(-c2nnn(CC(=O)Nc3ccccc3-c3ccc(C)o3)n2)o1	23	x	x	-21	x	x
Cc1sc2ncnc(SCC#N)c2c1C	23	13	1	49	-62	-5
COc1ccc(-n2nnnc2S(=O)(=O)Cc2ccc(C(=O)O)cc2)cc1	6	-11	-4	14	-16	-9
c1ccc(-n2c(SCCN3CCCCC3)nnc2-c2cccnc2)cc1	6	x	x	-18	x	x
Cc1cc2nc3ccc(=[N+](C)C)cc-3sc2cc1N	+	-10	6	-413	x	-4
CC(C)(C)c1ccc(O)c(N)c1	13	x	2	11	-61	-7
Cc1ccc(NC(=O)CN(C)S(=O)(=O)c2cccs2)cc1F	25	x	1	-27	74*	-12
CC(C)(C)C(=O)Nc1ccc(S(=O)(=O)c2ccc(NC(=O)C(C)(C)C)cc2)cc1	14	x	1	-15	75*	7
Fc1ccc(/C=N/Nc2ncnc3nc[nH]c23)cc1F	8	-1	0	-11	60*	-2
Brc1ccc(-c2cnc(-c3cccs3)o2)cc1	6	22	2	61*!	45	-36
CC12CC(c3ccccc3O1)C(C(=O)N1CCOCC1)C(=O)N2 (stereo unspecified)	3	-3	-2	13	71*	12
CCCC(=O)N1CCCC(c2nc3c(nnn3Cc3cc(C)ccc3C)c(=O)[nH]2)C1 (stereo unspecified)	15	x	x	64*	x	x
Cc1ccc(S(=O)(=O)NC(=O)c2ccc(-c3ccc(-c4ccccc4)cc3)o2)c(C)c1	9	-2	1	47	67*	6
SMILES	PGE2 EP2 inh	S1P3 antagonist	S1P4 agonist	EP2 mod	INS promoter inh	S1P4 antag
COc1ccc(Nc2ncc3c(n2)CC(c2ccccc2)CC3=O)cc1 (stereo unspecified)	7	53*	1	-12	8	-9
CC1Cc2ccccc2N1S(=O)(=O)c1ccc(S(=O)(=O)NC2CCCC2)cc1 (stereo unspecified)	11	x	x	-37	x	x
Cc1nnc(C)n1/N=C/c1ccccc1	5	x	-2	27	53	-14
CCCN1Cc2cccc(C(=O)NC3CCCC3)c2C1=O	23	-44	2	-4	94*	2
O=C(Cc1cccs1)Nc1cccc(C(=O)Nc2ccco2)c1	23	52*	-3	-18	53	-20
Cc1cccc(-c2cc3nc4c(c(N5CCOCC5)n3n2)CCCC4)c1	7	51	-2	61*	-33	-16
Cn1ccnc1C1(O)CCN(C(=O)C(C)(C)C)CC1	6	x	x	-18	x	x
Cc1cc(C)c2c(c1)c(C)cc1nnc(SCC(=O)N(C(C)C)C(C)C)n12	14	x	x	7	x	x
CCOC(=O)c1ccc(NC(=O)c2cc3ccccc3o2)cc1	19	7	-1	48	63*	0
Cn1cnc([N+](=O)[O-])c1[Se]c1nc(N)nc2c1ncn2[C@H]1O[C@@H](CO)[C@H](O)[C@H]1O	42*	x	x	1	x	x
O=C(N/N=C/c1cn(Cc2ccccc2)c2ccccc12)c1cccnc1	6	28*	-2	8	-79	-17
C=CCn1c2ccccc2n2nc(C)c(=O)nc12	11	x	-3	10	81*	-17
COc1cc(N=c2ssnc2Cl)cc(OC)c1OC	130*	-91	1	-40	x	-6
CCOc1ccc(C2=CS/C(=C(\C#N)c3nnc4n3CCCCC4)N2CC)cc1	1	x	15*	-21	-403	-5
COCCN(CCOC)c1ncnc2c1cnn2-c1ccccc1	14	16	x	78*	x	x
COC(=O)C1=C(N)Oc2cc(N(C)C)ccc2C1c1ccccc1OC (stereo unspecified)	10	60*	1	59	-73	2
CC/C(=N/NC(=O)c1ccc(Br)o1)c1ccc(Cl)cc1	11	-3	-1	45	-17	-1
Cn1ccnc1C(NC(=O)C(C)(C)C)c1ccc(F)c(F)c1 (stereo unspecified)	3	x	x	-8	x	x
Cc1cccc(Cl)c1NC[C@H](O)CN1CCN(C)CC1	47*	x	x	13	x	x
N=C1/C(=C\c2ccc(-c3cccc(C(=O)O)c3)o2)C(=O)N=C2SC=C(c3ccccc3)N12	59*	-9	2	-50	x	-5
Cc1ccc(C(=O)O)cc1NC(=S)NC(=O)c1ccc([N+](=O)[O-])cc1Cl	1	4	1	9	-19	-8
CCc1cc2c(NCC3CCCO3)ncnc2s1 (stereo unspecified)	5	x	0	-10	74*	-15
O=C(Nc1cc2nn(-c3ccccc3)nc2cc1Cl)c1ccco1	9	-13	1	9	-27	-8
COC(=O)c1c(NC(=O)C(C)C)sc(C(=O)Nc2ccc(C)cc2C)c1C	4	x	x	25	x	x
O=C(CN1C(=O)c2cccc3cccc1c23)N1CCC(Cc2ccccc2)CC1	11	x	x	-94	x	x
CN1[C@H](C(=O)N2CCc3ccccc3C2)C[C@H](c2cccs2)NS1(=O)=O	x	x	x	-221	x	x
CSc1nc2ccc(S(=O)(=O)N(C)C)cc2s1	8	x	3	-16	-3	-6
CCCc1nc(SCC(=O)Nc2nc3c(s2)CCCC3)c2ccccc2n1	x	x	-1	59	x	-4
CCc1ccc2nc(SCC(=O)NCC3CCCO3)c(C#N)cc2c1 (stereo unspecified)	6	-11	1	-26	17	-14
